Sampled rows, rich in hits. Any-hit rate of the full collection: about 1%.
HUVEC tox TNFa: HUVEC cytotoxicity counter-screen, TNF alpha stimulated. HUVEC TNFalpha-stimulated, Hoechst cell count, imaging. actives 0.17% (n = 93,000). cell count reduction, % at 2 µM. AID 848;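 active = cell count reduction exceeding the screen mean by over 5 SD, scaled to untreated wells per plate, cut at about 78% in these data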;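 note: cells counted after 24 h of TNF alpha exposure following the 1 h pretreatment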
E-sel TNF inh: TNF alpha driven E-selectin expression inhibition; HUVEC TNFa-induced E-selectin immunofluorescence, high content; inhibition, % at 2 µM; actives 0.71% (n = 120,000);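 active = inhibition above the batch mean plus 3 SD, and confirmed as a hit on visual image review, cut at about 43% in these data; inconclusive = passes the inhibition cutoff but fails visual image review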
VCAM1 TNFa inh: reduces TNF alpha induced VCAM1 expression in HUVEC; HUVEC TNFa-induced VCAM-1 immunofluorescence, high-content imaging; actives 0.48% (n = 95,000); inhibition, % at 2 µM; AID 802;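 active = inhibition above the batch mean plus 3 SD, with images confirmed as a hit by eye, cut at about 37% in these data; inconclusive = inhibition above that limit but hit not confirmed in images; inactive = inhibition not above that limit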
cytoskel mod: alters cytoskeleton assembly in HUVEC cells; HUVEC TNFa F-actin phalloidin imaging, high content; inhibition, % at 2 µM; actives 0.18% (n = 91,000);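 active = inhibition above the batch mean plus 3 SD and confirmed as a hit by visual image inspection, cut at about 30% in these data, passing the limit was not always enough; inconclusive = above the inhibition threshold but rejected on visual inspection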
Large screens that a line does not name were inactive.

Cc1ccccc1-c1nc(CN2CCC(C(=O)NCc3cccs3)CC2)c(C)o1	none (no result: E-sel TNF inh)
O=C(NCc1ccco1)C1CC(c2cccc([N+](=O)[O-])c2)=NO1 (stereo unspecified)	E-sel TNF inh 100.0
Fc1ccc(-c2n[nH]c(=S)n2/N=C/c2c[nH]c3ccccc23)cc1	E-sel TNF inh 60.5 (no result: HUVEC tox TNFa, VCAM1 TNFa inh, cytoskel mod)
CCOc1ccc(-n2nc(C(=O)N3CCN(CC)CC3)c3ccccc3c2=O)cc1	E-sel TNF inh 66
COC(=O)CSc1nnc(-c2cccc(NC(=O)c3ccc(C)cc3)c2)n1C	none
Cc1cn(S(=O)(=O)c2ccc(Br)c3ccccc23)cn1	none (no result: E-sel TNF inh)
CCOC(=O)c1[nH]c(C)c(C(=O)c2ccc(C)cc2)c1C	VCAM1 TNFa inh 47.5
CCOC(=O)C(C)Oc1cccc2c(=O)n(CC(=O)Nc3cccc(OC)c3)ccc12 (stereo unspecified)	E-sel TNF inh 67
O=C(/C(=C/c1ccc(Cl)cc1)c1nc2ccccc2[nH]1)c1cccs1	VCAM1 TNFa inh 52.4
CCOC(=O)c1sc(=N)n(-c2ccc(OC)cc2)c1C	E-sel TNF inh 64.2
CCCS(=O)(=O)c1nnnn1-c1cccc(OC)c1	E-sel TNF inh 98.4 (no result: HUVEC tox TNFa, VCAM1 TNFa inh, cytoskel mod)
CCn1c(SCC(=O)NCC(=O)Nc2ccc(F)cc2)nnc1-c1cccs1	none (no result: E-sel TNF inh)
OCCCCCNc1ncnc2ccccc12	none
Cc1cc(/C=C2\SC(=Nc3ccc(F)cc3)NC2=O)c(C)n1-c1ccc(S(N)(=O)=O)cc1	cytoskel mod 31.4
CC(C)(C)NC(=O)NC(=O)CSc1ncn[nH]1	E-sel TNF inh 99.8 (no result: HUVEC tox TNFa, VCAM1 TNFa inh, cytoskel mod)
COc1cc(Cl)c(C)cc1NC(=S)NN	none (no result: HUVEC tox TNFa, VCAM1 TNFa inh, cytoskel mod)
CC(Sc1nncs1)C(=O)Nc1ccc(Cl)cn1 (stereo unspecified)	none (no result: HUVEC tox TNFa, VCAM1 TNFa inh, cytoskel mod)
CCN1c2ccccc2-c2nc3ccccc3n2C1c1cccnc1 (stereo unspecified)	E-sel TNF inh 100
NC(=S)N/N=C\c1ccc(-c2cccc(Cl)c2Cl)o1	VCAM1 TNFa inh 80.2
COc1ccc(N2C(=O)CCC2(C#N)c2ccc(Br)cc2)cc1 (stereo unspecified)	E-sel TNF inh 99.8
CCc1ccc(NC(=O)C(C)OC(=O)c2cccc(S(=O)(=O)N3CCc4ccccc4C3)c2)cc1 (stereo unspecified)	none (no result: HUVEC tox TNFa, VCAM1 TNFa inh, cytoskel mod)
CCCC(C(=O)NC1CCCC1)N(CCCN1CCOCC1)C(=O)c1snc(C(N)=O)c1N (stereo unspecified)	VCAM1 TNFa inh 78.3 (no result: E-sel TNF inh)
CCn1c2ccccc2c2cc(NC(=O)c3cc(OC)cc(OC)c3)ccc21	none (no result: HUVEC tox TNFa, VCAM1 TNFa inh, cytoskel mod)
O=C1CC(c2ccccc2)Cc2nc3ncnn3cc21 (stereo unspecified)	VCAM1 TNFa inh 59.8
O=c1c2ccccc2oc2nc(-c3ccco3)n(Cc3ccccc3)c(=O)c12	none
CCOC(=O)C1C(c2cc(OC)c(O)c(OC)c2)NC(=S)NC1(O)C(F)(F)F (stereo unspecified)	E-sel TNF inh 72 (no result: HUVEC tox TNFa, VCAM1 TNFa inh, cytoskel mod)
CCOC(=O)N1CCC(N(CCCOC)C(=O)Nc2ccc(CC)cc2)CC1	none
CCSc1nc2ccccc2n1C(=O)/C=C/c1ccc(OC)c(OC)c1	E-sel TNF inh 100.0 (no result: HUVEC tox TNFa, VCAM1 TNFa inh, cytoskel mod)
COc1cc(/C=C2\SC(=S)N(CC(=O)Nc3ccc(O)cc3)C2=O)cc(OC)c1OC	E-sel TNF inh 74 (no result: HUVEC tox TNFa, VCAM1 TNFa inh, cytoskel mod)
CCOC(=O)C(C)Oc1cccc2c(=O)n(CC(=O)Nc3ccc4c(c3)OCCO4)ccc12 (stereo unspecified)	none (no result: E-sel TNF inh)
CCOC(=O)N1CCC(N(CCOC)C(=O)Nc2ccc(Cl)cc2)CC1	E-sel TNF inh 80.4 (no result: HUVEC tox TNFa, VCAM1 TNFa inh, cytoskel mod)
CCCNC(=O)Cn1cnc2sc(C(=O)N3CCN(c4ccc(F)cc4)CC3)c(C)c2c1=O	none (no result: E-sel TNF inh)
Cc1ccn2c(NC(=O)c3ccco3)c(-c3ccccc3)nc2c1	VCAM1 TNFa inh 97
CNC(=O)CSc1nc2[nH]ncc2c(=O)[nH]1	none (no result: HUVEC tox TNFa, VCAM1 TNFa inh, cytoskel mod)
CCOc1ccc(-c2nnc3n2N=C(c2ccc(OC)cc2)CS3)cc1	none (no result: E-sel TNF inh)
CCOc1ccc(-n2nc(C(=O)NCCOC)c3ccccc3c2=O)cc1	none (no result: HUVEC tox TNFa, VCAM1 TNFa inh, cytoskel mod)
Cc1cc(C)n(-c2nc(-c3cccc(Cl)c3)cs2)n1	HUVEC tox TNFa 85.9, VCAM1 TNFa inh 89.9 (no result: E-sel TNF inh)
Cc1nc([N+](=O)[O-])c(Br)n1CC(=O)c1ccc(Br)cc1	VCAM1 TNFa inh 40
CCOC(=O)C(C)Oc1cccc2c(=O)n(CC(=O)NCc3ccc4c(c3)OCO4)ccc12 (stereo unspecified)	HUVEC tox TNFa 94, cytoskel mod inconclusive (no result: E-sel TNF inh)
COc1ccccc1-c1nnc2n1N=C(c1ccc(O)c(O)c1)CS2	VCAM1 TNFa inh 95.5
CC(=O)NNc1nc2ccccc2s1	none (no result: E-sel TNF inh)
COc1ccc(N2CCN(C(=O)CCCSc3nc4ccccc4[nH]3)CC2)cc1	none
O=C(NCc1ccco1)/C(=C/c1cccnc1)NC(=O)c1ccco1	none
CCn1c2ccccc2c2cc(NC(=O)c3cc(OC)c(OC)c(OC)c3)ccc21	VCAM1 TNFa inh 95.3
Cc1noc(C)c1C(=O)NCCC1=CCCCC1	E-sel TNF inh 64
Cc1sc2ncn(CC(=O)OC(C)C(=O)NC(C)(C)C)c(=O)c2c1C (stereo unspecified)	none
Cc1noc(C)c1S(=O)(=O)Nc1ccc(C(=O)NC2CCCCC2C)cc1 (stereo unspecified)	E-sel TNF inh 75.0
CCN(CC)CCCC(C)NC(=O)c1cccc(S(=O)(=O)N2CCc3ccccc32)c1 (stereo unspecified)	none (no result: HUVEC tox TNFa, VCAM1 TNFa inh, cytoskel mod)
O=C(Nc1ccccc1-c1nc2ccccc2s1)c1cccnc1Cl	none
Cc1c(C(=O)N2CCN(c3ccccc3F)CC2)sc2ncn(CC(=O)N3CCOCC3)c(=O)c12	cytoskel mod 88.3
CCC(C)(C)NC(=O)Cc1ccc(OC)c(OC)c1	none
O=c1cc(CO)oc(C(Nc2ccccn2)c2ccccc2F)c1O (stereo unspecified)	E-sel TNF inh 68
O=C1CCCC(=O)N1c1ccc(Oc2ccc(Cl)cc2)cc1	none (no result: HUVEC tox TNFa, VCAM1 TNFa inh, cytoskel mod)
O=C(CSc1ccccn1)N/N=C/c1ccccc1[N+](=O)[O-]	E-sel TNF inh 62.3 (no result: HUVEC tox TNFa, VCAM1 TNFa inh, cytoskel mod)
O=C(NCc1ccco1)C1CC(=O)N(c2ccc(F)cc2)C1 (stereo unspecified)	VCAM1 TNFa inh 85.0
Cc1ccc(O)c(NC(=O)CCC2CCCCC2)c1	VCAM1 TNFa inh 79
Cc1nc2ccc(NC(=O)c3ccc(F)c(S(=O)(=O)N4CCOCC4)c3)cc2s1	none
CCOC(=O)c1ccc(NC(=O)CCNc2c(N3CCCC3)c(=O)c2=O)cc1	VCAM1 TNFa inh 69.6
Cn1cc(/C=N/n2cnc3scc(-c4ccc(Cl)cc4)c3c2=O)c2ccccc21	VCAM1 TNFa inh 75 (no result: E-sel TNF inh)
CCC(C)Nc1nc(OC(C(F)(F)F)C(F)(F)F)nc(OC(C(F)(F)F)C(F)(F)F)n1 (stereo unspecified)	E-sel TNF inh 43.5
COc1cc(C2C(C#N)=C(N)Oc3cc(C)n(CCc4ccccc4)c(=O)c32)cc2c1OCO2 (stereo unspecified)	E-sel TNF inh 95.0 (no result: HUVEC tox TNFa, VCAM1 TNFa inh, cytoskel mod)
CC(=O)N1CCC2(CC1)C(C#N)=C(N)Oc1c2sc2nc(C)cc(C)c12	none (no result: HUVEC tox TNFa, VCAM1 TNFa inh, cytoskel mod)
Cc1c(C(=O)Nc2ccncc2)oc2ccccc12	none
Cc1cc(C(N)=O)c2cc(Br)ccc2n1	none
CCOC(=O)C1CCCN(S(=O)(=O)c2cn(C)c(=O)n(C)c2=O)C1 (stereo unspecified)	HUVEC tox TNFa 79 (no result: E-sel TNF inh)
Cc1cc2cc(CCNC(=O)C3c4ccccc4Oc4ccccc43)c(=O)[nH]c2cc1C	none (no result: HUVEC tox TNFa, VCAM1 TNFa inh, cytoskel mod)
